Hits are enriched below; roughly 6.1% of the tested compounds scored in any of these assays.
D1 potentiator – potentiators of human D1 dopamine receptor | P21728 | HEK293 TREx D1 cells, calcium flux, dopamine EC20 potentiation | potentiation, % at 10 µM | 360,000 compounds, 0.036% hits | AID 504651; in the data active means potentiation above about 30%; further: 0% is about no effect
Target sequence (P21728 whole entry, looked up): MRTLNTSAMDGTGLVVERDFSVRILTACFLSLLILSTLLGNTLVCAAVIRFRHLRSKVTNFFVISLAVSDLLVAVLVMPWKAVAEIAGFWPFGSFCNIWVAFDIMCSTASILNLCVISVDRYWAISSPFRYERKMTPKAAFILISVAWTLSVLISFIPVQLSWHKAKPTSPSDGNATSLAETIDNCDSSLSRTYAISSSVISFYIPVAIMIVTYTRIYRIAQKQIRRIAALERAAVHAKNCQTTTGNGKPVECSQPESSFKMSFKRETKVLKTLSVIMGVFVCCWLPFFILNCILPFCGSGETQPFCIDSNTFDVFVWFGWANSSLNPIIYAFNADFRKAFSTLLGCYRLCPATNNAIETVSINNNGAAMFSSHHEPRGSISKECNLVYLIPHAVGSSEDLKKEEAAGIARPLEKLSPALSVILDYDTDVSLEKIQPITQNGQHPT
D1 agonist – agonists of human D1 dopamine receptor. activation, % at 2 µM. P21728. 360,000 compounds, 1% hits. HEK293 T-REx D1 cells, calcium flux, agonist mode; in the data active means activation above about 30%; further: 0% is about no effect
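Tetracycline-induced HEK293 TREx D1 cells, force-coupled to calcium signalling, were dye-loaded with a no-wash calcium kit. Compound was pin-added after a 10 s baseline. Fluorescence was read kinetically at 1 cycle/s for 180 s, with calcium rises flagged as agonism.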
ERG-DNA inh – ERG Ets/DNA interaction inhibition. Potency, µM (highest dose often 76.9 µM), for the others: at the top dose FP activity, negative = inhibition, actives largely listed as inhibitors. 370,000 compounds, 0.028% hits. fluorescence polarization, His-ERG Ets domain / labelled DNA. AID 624246. P11308; active means well fitted inhibition curve with a large enough effect in the polarisation, with a control signal flat; inconclusive means small, poorly fitted or top-dose-only effect, or effect the other way, or a change in a side signal; inactive means no such curve, though single readings can be large or run the other way; the % refers to the polarisation;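 further: polarization taken with two DNA probes labelled with fluorescein and Texas red; potency means the concentration at half of the fitted maximal effect; % of control where 0% means no effect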
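His-tagged ERG Ets domain (1 uM in the protein solution; 300mM KCl, 50mM Tris-HCl, 1mM EDTA, 1mM DTT, pH 7.5) received compound, then a probe mix of 5 nM fluorescein-DNA and 100nM Texas-615-DNA. Fluorescence polarization was read for both dyes.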
DRD3 agonist – D3 dopamine receptor (human) agonism | P35462 | D3R DiscoveRx beta-arrestin cells, luminescence, 90 min | max activation, % | 410,000 compounds, 0.58% hits; in the data active means max activation above about 30%; further: 0% is about no effect
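Agonist mode: compounds and dopamine controls were applied to plated cells for 90 min at 37 degrees C after an overnight attachment at 1500 cells/well. Luminescent read-out followed 30 - 60 minutes at room temperature with DiscoveRx detection reagent.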
D3 antag – blocks the human D3 dopamine receptor; P35462; D3R cells, DiscoveRx beta-arrestin luminescence, antagonist mode; hits give low values; max response, negative = inhibition, %; 360,000 compounds, 2.5% hits; AID 652054; in the data active means max response below about -50%; inconclusive means no clear call, values can overlap the other calls; further: on the % scale 0 is the no-effect control and ±100 the full control effect
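Cells plated overnight at 1500 cells/well, then exposed to library compounds with dopamine controls for 90 minutes at 37 degrees C. DiscoveRx reagent added for 30–60 minutes at room temperature; luminescence read, quantitative HTS format.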
D1 antag – antagonists of human D1 dopamine receptor | P21728 | HEK293 TREx D1 cells, calcium flux, dopamine EC80; hits give low values | activity change, negative = inhibition, % at 10 µM | 360,000 compounds, 3.2% hits | AID 504652; in the data active means activity change below about -30%; further: on the % scale 0 is the no-effect control and ±100 the full control effect
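Using tetracycline-induced force-coupled D1 Hek293 cells and a calcium dye, signals were followed for 180 s after compound, then for 180 s after EC80 dopamine, to detect inhibitors.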
Starred values were filed as active, the others as inactive.

Screening Cc1cc(NS(=O)(=O)c2cccs2)no1 returned D1 potentiator -15.2, D1 agonist 1.2, ERG-DNA inh -7.1%, DRD3 agonist 1.5, D3 antag 21.3 and D1 antag -82.8*.
For CC(NCC1COc2ccccc2O1)C1COc2ccccc2O1 (stereo unspecified) the results were D1 potentiator 0.2, D1 agonist 0.5, ERG-DNA inh 3.2%, DRD3 agonist -22.7, D3 antag -63.4* and D1 antag -1.6.
For CCN(CC)CCCNC(=O)c1sc2nc(-c3ccc(F)cc3)cn2c1C the results were D1 potentiator -0.9, D1 agonist 1.1, ERG-DNA inh 3.4%, DRD3 agonist -51.2, D3 antag -62.3* and D1 antag 0.4.
Screening CCN1CCc2c(sc(NC(=O)Cc3ccccc3)c2C(=O)OC)C1 returned D1 potentiator -4.1, D1 agonist 4.6, ERG-DNA inh 0.8%, DRD3 agonist -17.8, D3 antag -103.1* and D1 antag -5.8.
Screening CCCn1c(=O)c(C(=O)Nc2cccc(C)n2)c(O)c2ccccc21 returned D1 potentiator 3.8, D1 agonist 3.6, ERG-DNA inh -10.7%, DRD3 agonist 0.2, D3 antag 0.2 and D1 antag 13.9.
`O=S(=O)(c1cccc(F)c1)N1CCC(Oc2ccc(-n3cnnn3)cc2)CC1` gave D1 potentiator 0.7, D1 agonist 11.1, ERG-DNA inh 0.5%, DRD3 agonist -2.3 and D1 antag -30.2*.
For O=[N+]([O-])c1ccc(N2CCN(Cc3ccccc3)CC2)s1 the results were D1 potentiator -6.4, D1 agonist 2.6, ERG-DNA inh 2.1%, DRD3 agonist -8.8, D3 antag -65.7* and D1 antag 1.8.
For Cc1cccc(NC(=O)C2CCN(c3nnc(C)c4c(C)n(-c5ccccc5)nc34)CC2)c1C the results were D1 potentiator -1.4, D1 agonist 0.5, ERG-DNA inh 2.9%, DRD3 agonist 5.3 and D1 antag 2.0.
O=C(N/N=C/C(Br)=C/c1ccccc1)C1CC1 was read as D1 potentiator -5.7, D1 agonist 1.6, ERG-DNA inh -3.9%, DRD3 agonist 11.9, D3 antag 4.1 and D1 antag -40.7*.
CNC(=O)c1snnc1-c1ccccc1 was read as D1 potentiator 11.0, D1 agonist 1.0, ERG-DNA inh -4.5%, DRD3 agonist -5.9, D3 antag inconclusive and D1 antag -0.7.
Screening COc1ccc(-c2nnnn2C)cc1S(=O)(=O)NCc1ccccc1 returned D1 potentiator 0.3, D1 agonist 2.8, DRD3 agonist -7.6, D3 antag -8.4 and D1 antag -55.3*.
COc1ccc(C2c3c(n(C)c4ccccc34)C(=O)N2CC(=O)Nc2cc(Cl)ccc2C)cc1 (stereo unspecified) was read as D1 potentiator 1.1, D1 agonist 0.3, ERG-DNA inh 0.7%, DRD3 agonist -24.0 and D1 antag 9.2.
Screening COc1cccc(CN(C(=O)COc2ccc(Cl)cc2)C2CCS(=O)(=O)C2)c1 (stereo unspecified) returned D1 potentiator -13.7, D1 agonist 4.9, ERG-DNA inh 6.3%, DRD3 agonist 13.4, D3 antag 1.1 and D1 antag 7.1.
Cc1c(Cl)cnc(NC(=O)COC(=O)[C@H](C)NC(=O)c2ccccc2)c1Cl was read as D1 potentiator -2.9, D1 agonist 0.6, ERG-DNA inh 11.2%, DRD3 agonist -3.2, D3 antag -2.8 and D1 antag -6.9.
Screening COc1ccc(-c2cc(-c3ccc(Cl)cc3)n[nH]2)c(O)c1 returned D1 potentiator -6.3, D1 agonist 1.4, ERG-DNA inh -13.4%, DRD3 agonist -0.5, D3 antag 10.4 and D1 antag -34.0*.
`COC1=C(C)C(=O)C2=C(C1=O)C1C3CC4=C(C(=O)C(OC)=C(C)C4=O)C(CNC(=O)C(C)=O)N3C(C#N)C(C2)N1C` (stereo unspecified) gave ERG-DNA inh -8.1%, DRD3 agonist -20.5 and D3 antag -56.8*.
Screening O=C(Nc1ccccc1)c1ccc(NCc2cccnc2)c(S(=O)(=O)N2CCOCC2)c1 returned D1 potentiator -8.1, D1 agonist -0.2, ERG-DNA inh -0.5%, DRD3 agonist -10.0, D3 antag -13.1 and D1 antag -7.2.
`O=C(CCC1CCCC1)Nc1cccc(Cc2ccncc2)c1` gave D1 potentiator 9.2, D1 agonist 3.2, ERG-DNA inh 0.6%, DRD3 agonist -1.1, D3 antag -11.3 and D1 antag 0.1.
Screening COC(=O)c1ccc(N2CCN(S(=O)(=O)c3ccc(C)cc3)CC2)c([N+](=O)[O-])c1 returned D1 potentiator -4.7, D1 agonist 7.1, ERG-DNA inh -6.7%, DRD3 agonist 2.4, D3 antag 12.4 and D1 antag -16.3.
`Cc1ccc(Nc2nc(-c3sc(C)nc3C)cs2)cc1` gave D1 potentiator -2.8, D1 agonist -0.2, ERG-DNA inh -0.8%, DRD3 agonist -3.0, D3 antag 11.3 and D1 antag -13.5.
COc1cc(/C=C2\SC(=S)N(NC(=O)c3ccccc3O)C2=O)ccc1O was read as D1 potentiator -4.8, D1 agonist 90.1*, ERG-DNA inh 132.0%, DRD3 agonist -3.2, D3 antag -15.7 and D1 antag -1.3.
For CC(C)Cc1nn2c(=O)cc(COC(=O)CNC(=O)c3ccc(C(C)(C)C)cc3)nc2s1 the results were D1 potentiator -7.8, D1 agonist 27.0, ERG-DNA inh -3.4%, DRD3 agonist -16.4 and D1 antag -26.5.
`CCOC(=O)Cc1csc(NC(=O)CSc2nnc(C3CC3)n2C)n1` gave D1 potentiator -0.2, D1 agonist 0.6, ERG-DNA inh -0.8%, DRD3 agonist 1.4, D3 antag -50.4* and D1 antag 4.9.
For Cc1nc(C)c(C(=O)O)s1 the results were D1 potentiator 3.0, D1 agonist 0.2, ERG-DNA inh -7.5%, DRD3 agonist 46.8*, D3 antag -21.4 and D1 antag 3.9.
`Cc1ccc(N2CCN(CCCN3C(=O)C4CCCN4C3=O)CC2)cc1` (stereo unspecified) gave D1 potentiator -6.1, D1 agonist 3.9, ERG-DNA inh 2.8%, DRD3 agonist -15.3, D3 antag -26.6 and D1 antag -17.5.
CCN(CC)C(=O)COc1coc(CN2CCN(c3cccc(Cl)c3)CC2)cc1=O was read as D1 potentiator -2.1, D1 agonist 5.7, ERG-DNA inh -8.5%, DRD3 agonist -2.7, D3 antag 5.5 and D1 antag 9.7.
For C[C@@H]1CN([C@H](C)CO)C(=O)CCCn2cc(nn2)CO[C@H]1CN(C)C(=O)Nc1ccc(C(C)(C)C)cc1 the results were DRD3 agonist -13.6 and D3 antag -100.2*.

Bioassay records as filed in PubChem.
